High-throughput results (PubChem)
NPSR antag: blocks cAMP signaling of the human neuropeptide S receptor | CHO-NPSR cells, cAMP TR-FRET, antagonist mode | Potency, µM (series often up to 38.3 µM), for the others: top-dose activity change, negative = inhibition, most hits filed as inhibitors | 220,000 compounds, 1% hits | AID 1461; active = well fitted curve in the direction sought with a large enough effect; inconclusive = small, poorly fitted or top-dose-only effect, or another doubt; inactive = no such curve, though single readings can be large; an effect the other way counts as inactive or inconclusive; note: potency is the fitted concentration of half-maximal effect; nearly all actives have a fitted effect of over 50% in size
RGS12 GoLoco inh: RGS12 GoLoco-Gai1 interaction inhibition | P63096 | Potency, µM (highest dose often 61.6 µM), for inactives: top-dose activity, negative = inhibition, actives largely listed as inhibitors | AID 880 | 230,000 compounds, 0.44% hits | Gai1:RGS12 GoLoco peptide FP, rhodamine, 10 min; active = well fitted inhibition curve with a large enough effect, not every such curve was filed as active; inactive = no such curve, though single readings can be large or run the other way; note: potency is the fitted concentration of half-maximal effect; nearly all actives have a fitted effect of over 30% in size
ALDH1A1 block: inhibitors of human aldehyde dehydrogenase 1A1; P00352; Purified ALDH1A1, NADH fluorescence, propionaldehyde substrate; Potency, µM (top dose mostly 75.3 µM), without a hit: at the highest dose activity, negative = inhibition, hits mostly inhibitors; 220,000 compounds, 7.3% hits; AID 1030;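 note: potency is the fitted concentration of half-maximal effect; plate controls were no enzyme wells and a reference inhibitor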
Target sequence (P00352 whole entry, looked up): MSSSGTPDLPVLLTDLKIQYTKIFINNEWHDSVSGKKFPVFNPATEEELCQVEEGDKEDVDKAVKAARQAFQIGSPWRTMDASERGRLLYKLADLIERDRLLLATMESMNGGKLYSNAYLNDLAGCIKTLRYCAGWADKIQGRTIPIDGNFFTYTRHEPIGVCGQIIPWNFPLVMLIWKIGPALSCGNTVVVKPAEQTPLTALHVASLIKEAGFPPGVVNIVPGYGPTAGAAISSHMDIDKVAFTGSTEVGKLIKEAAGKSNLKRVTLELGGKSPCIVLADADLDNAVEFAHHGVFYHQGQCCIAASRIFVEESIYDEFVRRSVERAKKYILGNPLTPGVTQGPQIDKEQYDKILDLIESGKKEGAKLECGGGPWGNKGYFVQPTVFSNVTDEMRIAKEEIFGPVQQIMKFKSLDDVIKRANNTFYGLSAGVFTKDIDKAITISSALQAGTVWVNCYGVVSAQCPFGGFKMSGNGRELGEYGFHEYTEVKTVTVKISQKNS
FBPA coupling cs: counter-screen for Giardia aldolase inhibitors: coupling enzyme system; coupling enzyme system counterscreen, AmpLite Red fluorescence; AID 2472; 290,000 compounds, 0.67% hits; activity change, negative = inhibition, % at 58.2 µM, hits read low; in the data active = activity change below about -30%
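Counterscreen lacking aldolase: glyceraldehyde-3-phosphate coupling-enzyme reagent preincubated 10 min at RT with compound (at 57.5 uM final), then substrate/coupling system with AmpLite Red added; fluorescence read at 525/598 nm after 20 min RT.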
Sfp PPTase inh: Sfp phosphopantetheinyl transferase inhibition; 310,000 compounds, 3.5% hits; Biochemical Sfp PPTase activity, qHTS; Q9F4F7; Potency, µM, for inactives: largest response in the series, negative = inhibition, hits mostly inhibitors; AID 1490; active = well fitted curve in the direction sought with a large enough effect; inconclusive = small, poorly fitted or top-dose-only effect, or another doubt; inactive = no such curve, though single readings can be large; an effect the other way counts as inactive or inconclusive;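 note: the enzyme is Sfp with the accession as filed and its product quenches rhodamine fluorescence; potency is the fitted concentration of half-maximal effect; 0% = enzyme reaction without inhibitor and -100% = no enzyme wells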
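Reaction rates are the 30-min fluorescence difference (ex 525, em 598 nm) in wells containing 15 nM Sfp, 5 uM rhodamine-CoA and 12.5 uM BHQ-2-YbbR at pH 7.6 with 10 mM MgCl2.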
JMJD2E inh: inhibitors of human JMJD2E histone demethylase | AID 2147 | Potency, µM (series often up to 57.1 µM), inactives show top-dose activity change, negative = inhibition, hits mostly inhibitors | 230,000 compounds, 1.6% hits | JMJD2E catalytic domain, FDH-coupled NADH fluorescence (FDH is formaldehyde dehydrogenase) | B2RXH2;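 note: potency is the fitted concentration of half-maximal effect; 0% = wells with enzyme and -100% = buffer wells without enzyme; nearly all actives have a fitted effect of over 50% in size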
* hit, by the source's call; ? = inconclusive; nt = no result shown; [ ] = another dose, or the depositor's remark. Compounds with a hit are over-represented: about 8.5% of the library has one in this group of screens. Unless noted, calls come from the whole dose curve; as a rule, active = well fitted inhibition curve with a large enough effect (not every such curve was filed as active); inconclusive = small, poorly fitted or top-dose-only effect, or another doubt; inactive = no such curve, though single readings can be large or run the other way. Unless noted, % is set by controls: 0 for no effect and ±100 for the full control effect.

SMILES	NPSR antag	RGS12 GoLoco inh	ALDH1A1 block	FBPA coupling cs	Sfp PPTase inh	JMJD2E inh
CC1(C)CC(N2CCCCC2)=CC(=[N+]2CCCCC2)C1	21%	2.5µM*	-3%	1	7%	-21%
CC(=O)Nc1ccc(S(=O)(=O)N2CCN(c3nc4ccccc4n3CC(C)C)CC2)cc1	nt	nt	nt	3	2%	nt
CCOC(=O)c1c(NC(=S)Nc2ccccc2)sc2c1CC(C)(C)SC2	-33%	36%	2.5µM*	1	-21%	1%
CCOC(=O)c1ccc(N2N=C(C)/C(=C/C=C/c3ccco3)C2=O)cc1	-4%	33%	0.22µM*	1	-2%	-21%
O=C(OC1Cc2c(O)cc(O)cc2OC1c1cc(O)c(O)c(O)c1-c1c(C2Oc3cc(O)cc(O)c3CC2OC(=O)c2cc(O)c(O)c(O)c2)cc(O)c(O)c1O)c1cc(O)c(O)c(O)c1 (stereo not given)	nt	25%	-1%	-11	45µM*	11µM*
CCCCNC(=O)NCc1cnn(C)c1C	9%	3%	0%	1	16%	5%
Oc1ccc(/C=N/Nc2cc(N3CCCC3)nc(N3CCCC3)n2)cc1O	-17%	12%	-4%	-37*	-16%	14µM*
Fc1ccc(C2Nc3cccc4cccc(c34)N2)cc1	nt	nt	nt	-8	?	nt
Cc1c(C(=O)OCC(=O)Nc2ccc3c(c2)OCO3)cccc1[N+](=O)[O-]	-5%	7%	8.9µM*	0	9%	-4%
Cc1nc2ccc(NC(=O)N(C(C)C)C(C)C)cc2s1	-9%[46.1 µM]	22%	4%	6	-9%	-29%
S=c1[nH]nc(COc2ccc(Cl)cc2)o1	-3%[46.1 µM]	-28%	3.5µM*	24	?	-13%
CCOC(=O)c1ccc(N2C(=O)CC(SCC(N)C(=O)OCC)C2=O)cc1 (stereo not given)	-8%[46.1 µM]	-1%	3.5µM*	2	?	0%
Cc1cc(C)nc(NN2C(=O)C=CC2=O)n1	nt	nt	nt	4	14µM*	nt
O=[N+]([O-])c1cccc(-c2nc3ccc([N+](=O)[O-])cc3[nH]2)c1	-15%	39%	-11%	-9	9%	2%
COc1ccccc1NC(=O)COC(=O)/C=C/c1ccc2c(c1)OCO2	8%	1%	?	1	79µM*	?
O=C(COc1ccc(S(=O)(=O)N2CCCC2)cc1Cl)NCc1ccc2c(c1)OCO2	-1%[46.1 µM]	5%	5µM*	3	-1%	-1%
COc1ccc(CN(C)S(=O)(=O)c2ccc3c(c2)OCCO3)cc1	nt	nt	nt	-2	0%	nt
CC(C)c1nnc(NC(=O)CCC(=O)Nc2ccc3cn[nH]c3c2)s1	-3%	5%	?	-2	3%	9%
O=C(CCCSc1nc(-c2ccco2)cc(C(F)(F)F)n1)Nc1ccc2c(c1)OCO2	-17%[46.1 µM]	28%	16µM*	-17	21%	23%
COc1ccc(C(=O)c2c(N)sc3c2CCN(C)C3)cc1	nt	nt	nt	1	-3%	nt
Cc1ccc(C(C(=O)Nc2ccc3c(c2)OCO3)N(C)C(=O)Cc2c[nH]c3ccccc23)cc1 (stereo not given)	-16%	3%	-17%	-2	7%	1%
COc1ccccc1N(CC(=O)NC1CCCC1)C(=O)c1oc(C(C)(C)C)cc1C	?	16%	2%	2	11%	1%
O=C(O)c1ccc(N/N=C/c2c(F)cccc2Cl)cc1	nt	nt	nt	11	9%	nt
O=C(CN1CCN(Cc2ccccc2Cl)CC1)N/N=C/c1ccccn1	-42%	5%	nt	0	-3%	0%
Fc1ccccc1CSc1nc2ncccc2[nH]1	6%[46.1 µM]	5%	22µM*	-3	?	0%
SMILES	NPSR antag	RGS12 GoLoco inh	ALDH1A1 block	FBPA coupling cs	Sfp PPTase inh	JMJD2E inh
COc1ccc(Cc2nnc(NN)[nH]c2=O)cc1OC	nt	nt	nt	-2	45µM*	nt
Cc1c2ccccc2c(C)c2c1ccc1ccccc12	nt	4%	-3%	nt	nt	nt
Cc1cccc(C(=O)N/C(=C\c2ccco2)C(=O)N2CCCC2)c1	nt	nt	nt	0	?	nt
O=C(Oc1ccc(C(=S)N2CCCCC2)cc1)c1ccccc1F	2%	9%	8.9µM*	-6	-4%	3%
Cc1ccc(NC(=S)NNC(=O)c2ccc(N3CCOCC3)c([N+](=O)[O-])c2)cc1C	-1%	16%	4µM*	7	5%	-2%
O=C(CCC(=O)N(CC(=O)NC1CCCC1)c1ccccc1F)Nc1nccs1	nt	nt	nt	0	21%	nt
CCCn1c(C2CCCN2c2nc(-c3ccc(C)cc3)cs2)nc2ccccc21 (stereo not given)	nt	nt	nt	0	50µM*	nt
O=C(CN(c1ccccc1)S(=O)(=O)c1ccccc1)NCCSCc1ccco1	-16%[46.1 µM]	-7%	10µM*	1	-20%	-29%
Cc1ccc(CC(=O)N2CCN(C(=O)c3ccco3)CC2)cc1	11%	6%	?	2	17%	6%
Cc1ccccc1NC(=O)CSc1nc(O)cc(=O)n1C	4%	59%	nt	4	-5%	-3%
O=C(CC(=O)c1cccc([N+](=O)[O-])c1)Nc1ccccc1Cl	-17%	-7%	3.5µM*	0	-1%	-1%
Nc1n[nH]c(C2CCCCC2)n1	-7%	13%	1%	5	6%	2%
O=C1/C(=C\c2ccco2)SC(=S)N1Cc1ccccc1	-16%[46.1 µM]	106%	14µM*	-2	?	-14%
COc1c(S(=O)(=O)NCCCn2ccnc2)ccc(Cl)c1Cl	nt	nt	nt	1	3%	nt
O=C(O)/C(=C\c1ccc(Cl)c([N+](=O)[O-])c1)c1ccc(S(=O)(=O)N2CCCCC2)s1	-30%	-7%	0.5µM*	5	45µM*	-5%
COc1cc2c(cc1OC)/C(=C/C#N)NC(C)(C)C2	2%[46.1 µM]	16%	2µM*	0	1%	-1%
O=C(CN1CCOCC1)N1CCc2ccccc2C(c2ccccc2)C1 (stereo not given)	-20%[46.1 µM]	-26%	14µM*	0	?	?
CC(=O)Nc1ccc(OCC(O)CNC2CCCC2)cc1 (stereo not given)	-3%[46.1 µM]	-1%	18µM*	-38*	21%	-28%
CN(C)S(=O)(=O)Oc1cccc(C(=O)Nc2ccc([N+](=O)[O-])cc2)c1	-8%	7%	4.5µM*	2	2%	7%
COc1cccc(C(=O)NCCNC(=O)c2ccco2)c1	nt	nt	nt	5	-3%	nt
